High-throughput results deposited in PubChem by several laboratories.
Shown is part of a subset that was picked to be rich in hits.
ARNT-TACC3 inh: disrupts binding between human ARNT and TACC3. Q9Y6A5. AID 623870. inhibition, % at 9.99 µM. 390,000 tested, 0.66% active. AlphaScreen His-ARNT PAS-B/GST-TACC3 binding, luminescence; TACC3 fragment carries E629A point mutation;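 active means mean inhibition of replicates at least 50% and at least half of replicates each reaching 50%; inconclusive means half or more replicates reach 50% but mean below 50%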;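 further: 0% = complete ARNT plus TACC3 wells and 100% = ARNT alone without TACC3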
ERp5 block: ERp5 (human) disulfide isomerase inhibition; Q15084; AID 651711; inhibition, % at 9.99 µM; 350,000 tested, 0.05% active; ERp5 insulin aggregation, absorbance 650 nm, 90 min;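 active means mean replicate inhibition above about 25%, with every replicate also reaching it, limit read from the data, passing the limit was not always enough; inconclusive means only one of those two criteria met; inactive means neither criterion met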
CendR NRP1 mod: modulators of CendR peptide binding to human neuropilin-1. O14786. FAM-RPARPAR peptide binding to NRP-1, fluorescence polarization. inhibition, % at 25 µM. 360,000 tested, 0.85% active;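 active means inhibition or corrected inhibition above about 18%, plus a signal ratio from 0.5 to 1.5, limit read from the data, passing the limit was not always enough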
ALR inh: inhibitors of human sulfhydryl oxidase ALR | purified ALR, DTT oxidation, H2O2 HRP-luminol luminescence | inhibition, % (no concentration beside the values) | 290,000 tested, 3.8% active;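 active means mean replicate inhibition above about 79%, with every replicate also reaching it, limit read from the data; inconclusive means only one of the two criteria met; inactive means mean below limit and not every replicate reaching it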
Target sequence (P55789 whole entry, looked up): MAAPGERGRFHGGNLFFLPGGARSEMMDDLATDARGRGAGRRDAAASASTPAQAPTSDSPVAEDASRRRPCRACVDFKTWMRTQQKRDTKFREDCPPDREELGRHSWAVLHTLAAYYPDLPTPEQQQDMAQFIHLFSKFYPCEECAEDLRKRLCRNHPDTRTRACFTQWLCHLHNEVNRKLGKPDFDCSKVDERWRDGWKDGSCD
PDI inh: blocks human protein disulfide isomerase activity. PDI insulin aggregation turbidity, A650, 90 min. inhibition, % at 10 µM. 350,000 tested, 0.052% active. P07237;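 active means mean inhibition across replicates of 30% or more, whatever share of single replicates reach that level; inconclusive means mean inhibition below 30% while every single replicate reaches 30%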
PglD inh: inhibitors of Campylobacter jejuni PglD acetyltransferase | purified PglD enzyme, DTNB colorimetric CoA detection | 360,000 tested, 0.098% active | AID 602405 | inhibition, % at 12.5 µM; in the data active means inhibition above about 16%, passing the limit was not always enough; inconclusive means no clear call, values can overlap the other calls
Active calls of the source: *; u = inconclusive; x = no result given.

SMILES	ARNT-TACC3 inh	ERp5 block	CendR NRP1 mod	ALR inh	PDI inh	PglD inh
Cc1ccc(-n2c(-c3cccnc3)n[nH]c2=S)c(C)c1	28	x	2	84*	17	-7
CC=Cc1ccc2n(c1=O)C[C@H]1[C@H](CO)[C@@H](C(=O)N[C@@H](C)c3ccccc3)[C@@H]2N1CC (mixture of isomers)	2	1	x	x	x	1
CCOC(=O)c1ccc(CSC(=N)N)o1	-4	-1	-7	99*	5	-4
CN1CCN(CCn2c(=S)[nH]c3ccccc3c2=O)CC1	-1	-1	-4	15	5	3
C[C@@H]1CN([C@H](C)CO)C(=O)Cc2cc(NC(=O)C3CCCCC3)ccc2O[C@@H]1CN(C)Cc1ccc(Oc2ccccc2)cc1	x	1	x	x	x	1
Cc1ccccc1C1=NC(c2ccc(F)cc2F)ON1 (centres undefined)	-3	x	22*	-9	-1	8
Cc1nn(Cc2ccc(Cl)cc2)c(C)c1N	-1	x	0	94*	3	4
C=CCn1c(Cc2cccc3ccccc23)n[nH]c1=S	10	x	7	92*	-63	2
O=C(NNC(=S)NC(=O)c1ccco1)c1ccc(F)cc1	6	2	2	97*	11	x
CO[C@@H]1CN(C)C(=O)c2cc(NS(C)(=O)=O)ccc2OC[C@@H](C)N(C(=O)CC2CC2)C[C@@H]1C	1	-5	x	x	x	-3
CCOC(=O)CSc1nc(N2CCOCC2)c2c(c1C#N)CC(C)(C)OC2	-5	5	2	0	-11	6
CC(Oc1ccccc1)C(=O)N1CCN=C1SCc1ccccc1 (centres undefined)	-8	-7	-22	1	-6	x
COc1cc2cc(OC(C)=O)c3cc4c(cc3c2c(OC)c1OC)OCO4	x	1	3	x	x	x
C[C@@H]1CN([C@H](C)CO)C(=O)c2cc(NC(=O)Nc3ccc(F)cc3)ccc2O[C@H]1CN(C)Cc1ccccc1	2	-2	x	x	x	7
Nc1cc(OC(=O)c2ccco2)nn1S(=O)(=O)c1ccc(F)cc1	-3	x	7	98*	21	-3
O=C(C[C@@H]1C[C@H]2c3cc(NS(=O)(=O)c4ccccc4)ccc3O[C@H]2[C@H](CO)O1)NC1CCCCC1	4	35*	x	x	x	1
CCOc1ccc(C(=O)CCC(=O)NNC(=O)CCN2CCN(c3ccccc3)CC2)cc1	1	2	-1	95*	-5	5
C[C@@H]1CN([C@@H](C)CO)C(=O)Cc2cc(NC(=O)C3CCCCC3)ccc2O[C@H]1CN(C)Cc1ccc(Oc2ccccc2)cc1	x	-5	x	x	x	4
COc1ccc(C2CC(c3ccccc3)=NN2c2ccc(Cl)c(C(=O)O)c2)cc1 (centres undefined)	-26	2	-15	98*	-4	3
CN(C)c1ccc(/C=C(\NC(=O)c2ccccc2)C(=O)NCCN2CCOCC2)cc1	-1	-3	-14	x	-1	5
C[C@@H]1CN([C@H](C)CO)C(=O)c2cc(NS(C)(=O)=O)ccc2O[C@@H](C)CCCCO[C@H]1CN(C)S(=O)(=O)c1ccccc1	-6	6	x	x	x	-2
Cn1cnnc1SCC(=O)Nc1ccc(N2CCCCC2)cc1	x	-3	15	99*	3	2
O=C(c1ccc(Cn2cc(Br)cn2)cc1)N1CCN(c2ccccc2)CC1	5	-1	0	0	-37	x
Cc1ccc(C(=O)NCC(=O)Nc2ccccc2C)o1	x	-3	23*	x	-3	0
CN1C[C@@H](O)COC[C@H]2O[C@H](CC(=O)N3CCN(c4ccccc4)CC3)CC[C@@H]21	3	0	x	x	x	3
SMILES	ARNT-TACC3 inh	ERp5 block	CendR NRP1 mod	ALR inh	PDI inh	PglD inh
O=C(NN=Cc1cccc(O)c1O)c1ccccc1	x	1	14	x	x	x
O=C(C[C@@H]1C=C[C@H](NC(=O)Nc2ccccc2F)[C@H](CO)O1)NCc1ccc(-c2ccccc2)cc1	-16	-2	x	x	x	7
O=C(O)c1cc(N/N=C/c2ccc(OCc3ccccc3)cc2)ccc1Cl	-7	2	4	97*	5	x
CCOC(=O)c1oc2cccc(O)c2c1CN(Cc1ccccc1)C(C)=O	-3	x	12	85*	52*	4
COc1ccc2c3c([nH]c2c1)[C@@H](CO)N(C(=O)C1CC1)CC31CCN(C)CC1	x	-2	x	x	x	x
CCCC(C)NC(=S)NC(=O)c1cc(S(=O)(=O)N2CCOCC2)ccc1C (centres undefined)	1	x	-2	30	1	x
